Compounds with a hit are over-represented: about 11% of the library has one in this group of screens.
G9a inh: qHTS Assay for Inhibitors of Histone Lysine Methyltransferase G9a; Histone-lysine N-methyltransferase EHMT2 (Homo sapiens), Q96KQ7; AID 504332, 2011; G9a H3K9 monomethylation, AlphaScreen, 2 h; Potency, µM (series often up to 102 µM), most hits filed as inhibitors; actives 8.8% (n = 350,000); further: nearly all actives have a fitted effect of over 75% in size
Target sequence (Q96KQ7 913-1193 limits assumed): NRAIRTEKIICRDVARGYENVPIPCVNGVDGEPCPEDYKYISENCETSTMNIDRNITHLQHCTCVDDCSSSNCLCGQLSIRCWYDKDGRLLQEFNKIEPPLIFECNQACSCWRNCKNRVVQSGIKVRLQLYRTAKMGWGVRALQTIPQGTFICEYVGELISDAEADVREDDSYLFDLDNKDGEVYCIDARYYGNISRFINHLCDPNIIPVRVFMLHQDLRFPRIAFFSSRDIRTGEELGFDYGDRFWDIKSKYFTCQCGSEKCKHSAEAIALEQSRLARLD
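Quantitative HTS format: methyltransferase activity on a biotin-tagged H3K9 peptide is measured by AlphaScreen, using a rabbit anti-monomethyl-H3K9 antibody with streptavidin donor and anti-IgG acceptor beads. Final levels are 20 nM enzyme, 500 nM peptide, 20 uM SAM; 2 h RT.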
FBPA coupling cs: qHTS Assay for Inhibitors of Fructose-1,6-bisphosphate Aldolase from Giardia Lamblia: Coupling assay counterscreen; actives 0.67% (n = 290,000); coupling enzyme system counterscreen, AmpLite Red fluorescence; activity change, negative = inhibition, % at 58.2 µM, hits read low; AID 2472, 2010; in the data active means activity change below about -30%
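Activity here indicates interference with the coupling reaction, not aldolase inhibition. Compounds at 57.5 uM final met coupling enzymes for 10 min at RT; substrate and AmpLite Red detection followed, with a 525/598 nm fluorescence read after 20 min.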
Tau FP inhib: qHTS for Inhibitors of Tau Fibril Formation, Fluorescence Polarization; Microtubule-associated protein tau (Homo sapiens), P10636; K18 P301L tau heparin fibrillization, Alexa594 FP, 6 h; Potency, µM (series often up to 57.7 µM), hits mostly inhibitors; actives 0.39% (n = 280,000); further: nearly all actives have a fitted effect of over 55% in size
Target sequence (P10636 561-689 P618L limits assumed): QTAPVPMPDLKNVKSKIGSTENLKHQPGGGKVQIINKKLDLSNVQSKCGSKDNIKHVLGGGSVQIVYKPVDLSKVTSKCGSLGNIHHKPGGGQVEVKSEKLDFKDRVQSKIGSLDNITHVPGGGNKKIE
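Human K18 P301L fragment (15 uM unlabeled plus 0.24 uM Alexa 594-labeled) in 100 mM sodium acetate pH 7 with compound, aggregation induced by 20 uM heparin for 6 hr at 37 C. ThT (30 uM) added for 1 hr, then Alexa 594 FP read.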
Tau fibril ThT: qHTS for Inhibitors of Tau Fibril Formation, Thioflavin T Binding; AID 1460, 2008; Potency, µM (titrated, usually from 57.4 µM), actives largely listed as inhibitors; actives 2.1% (n = 270,000); recombinant tau K18 P301L, heparin-induced fibrillization, ThT fluorescence; further: nearly all actives have a fitted effect of over 55% in size
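K18 P301L tau (15 uM + 0.24 uM Alexa 594-tagged), heparin 20 uM, NaOAc pH 7, 6 h 37 C; ThT 30 uM, 1 h RT, ex 450/em 510 nm.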
Tau fluor cs: Counterscreen qHTS for Inhibitors of Tau Fibril Formation, Fluorescence Polarization; actives 0.93% (n = 280,000); tau K18 P301L Alexa594 fluorescence, heparin fibrillization; Potency, µM (doses to about 57.7 µM); further: nearly all actives have a fitted effect of over 55% in size
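Human tau K18 P301L (15 uM unlabeled, 0.24 uM Alexa 594-labeled) in 100 mM sodium acetate pH 7 with 20 uM heparin, 6 hr at 37 C. ThT 30 uM added, 1 hr ambient; Alexa 594 FP and total fluorescence read at 555/632 nm.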
Sfp inh: qHTS Assay for Inhibitors of Bacillus subtilis Sfp phosphopantetheinyl transferase (PPTase); Potency, µM, most hits filed as inhibitors; Biochemical Sfp PPTase activity, qHTS; actives 3.5% (n = 310,000);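 further: the enzyme is Sfp with the accession as filed and its product quenches rhodamine fluorescence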
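Compounds were incubated with enzyme (final 15 nM) for 15 min at room temperature before substrate addition started the reaction. Fluorescence at 525 nm excitation, 598 nm emission was recorded immediately and after 30 minutes.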
Numbers stand for hits; – = inactive; ? = inconclusive; · = no result shown; [ ] = dose if it differs, or a comment. Unless noted, the call rests on the fitted dose curve; in most records, active means well fitted curve in the direction sought with a large enough effect; inconclusive means small, poorly fitted or top-dose-only effect, or another doubt; inactive means no such curve, though single readings can be large; an effect the other way counts as inactive or inconclusive.

SMILES	G9a inh	FBPA coupling cs	Tau FP inhib	Tau fibril ThT	Tau fluor cs	Sfp inh
CCOC(=O)Cn1nnnc1CN(Cc1ccc(OC)cc1)Cc1cc2cc(C)ccc2[nH]c1=O	?	–	–	–	–	70.8µM
Cn1cc(Br)c(C(=O)Nc2sc3c(c2C(N)=O)CCCC3)n1	35µM	–	·	·	·	–
CCC(C)Nc1sc(S(=O)(=O)CC)nc1S(=O)(=O)c1ccc(C)cc1 (centres undefined)	–	·	–	–	–	·
O=C1CCCC2=C1C(c1ccccc1)NC(=S)N2 (centres undefined)	–	–	–	–	–	?
COc1cc(NC2=Nc3cccc4cccc2c34)cc(OC)c1OC	50µM	–	–	–	–	–
CNC(=O)[C@@H]1CCC(=O)N1	–[0.501 µM]	·	·	·	·	·
C=CCN1CCc2cc(O)c(O)cc2[C@H](c2ccccc2)C1	·	–	–	?	–	?
CCOC(=O)C1CCN(Cc2cccc(Oc3ccccc3)c2)CC1	7.1µM	–	·	·	·	–
CC[C@H](C)C(N)c1cn(C(CCCN=C(N)N)C(=O)N2CCNCC2)nn1 (some centres undefined)	–[2.33 µM]	·	·	·	·	·
CCN(CC)CCOC(=O)c1ccc(NC(=O)CCCN2C(=O)/C(=C\c3cccs3)SC2=S)cc1	·	·	·	·	·	50µM
CCN(CC)CCN(C(=O)c1cc2ccccc2cc1OC)c1nc2ccc(F)cc2s1	40µM	–	·	·	·	–
O=C(CS(=O)(=O)c1cccc2nsnc12)N1CCN(c2ccccc2F)CC1	–	·	–	–	–	·
Cc1cccc(C(=O)Nc2ccc(C(=O)N/N=C/c3cccnc3)cc2)c1	–	–	·	·	·	–
CC12C=C(/C=C/CCc3ccco3)C(C)(C1)C(CCc1ccco1)CC2=O (centres undefined)	·	–	–[11.6 µM]	?	–[11.6 µM]	?
Cc1ccc(S(=O)(=O)c2c(N)n(/N=C/c3ccco3)c3nc4ccccc4nc23)cc1	?	–	?	?	?	–
COc1ccc(C)cc1NS(=O)(=O)c1c(C(=O)N2CCCCCC2)c(C)n(C)c1C	–	·	–	–	–	·
Cc1ccc(NC(=S)N2CCN(Cc3ccccc3)CC2)cc1	–	–	–	–	–	–
Cc1ccc(NC(=O)/C(=C/c2ccco2)c2ccccc2)c(C)c1	50µM	–	–	?	–	–
CN1CCCN(S(=O)(=O)c2ccc(O)c(C(=O)O)c2)CC1	79.4µM	–	·	·	·	–
CC(C)c1nn2c(=O)cc(COC(=O)c3ccc(NC(=O)CCc4ccccc4)cc3)nc2s1	–[12.7 µM]	·	–	–	–	·
CN(Cc1c(C(=O)N/N=C/c2cc(F)ccc2F)nnn1-c1nonc1N)C1CCCCC1	·	–	·	·	·	–
C(=Nc1ccc(N2CCOCC2)cc1)c1c[nH]c2ccccc12	?	–	–	25.1µM	?	–
O=C(Cn1cc(C(F)(F)F)ccc1=O)NCC1CCCO1 (centres undefined)	–[2.33 µM]	·	·	·	·	·
Cc1ccc(C)c(CN2C(=O)c3ccccc3Sc3ccc(C(=O)NCc4ccco4)cc32)c1	–	·	–	–	–	·
O=C(O)CCc1ccc(-c2ccccc2)n1NC(=O)c1sc2ccccc2c1Cl	50µM	–	–	–	–	–
O=C(O)c1ccc(NC(=S)NC(=O)c2cncc(Br)c2)cc1	40µM	–	·	·	·	–
O=C(NNC(=S)Nc1ccccc1)c1cc(-c2cccnc2)nc2ccccc12	15.8µM	–	–	?	–	–
c1ccc2cc(OCCCn3ccnc3)ccc2c1	25.1µM	–	·	·	·	–
O=C(NC(=S)N1CCN(c2ccccn2)CC1)c1ccco1	56µM	–	–	–	–	–
Cc1ccc(S(=O)(=O)N2CCOCC2)cc1C(=O)Nc1ccccc1C(=O)O	–	·	–	–	–	·
